As a reminder, the inhibition is the drop in the measured response relative to a control, in per cent.

Serine/threonine-protein kinase PAK 3 (Homo sapiens), sequence (O75914 whole entry, looked up): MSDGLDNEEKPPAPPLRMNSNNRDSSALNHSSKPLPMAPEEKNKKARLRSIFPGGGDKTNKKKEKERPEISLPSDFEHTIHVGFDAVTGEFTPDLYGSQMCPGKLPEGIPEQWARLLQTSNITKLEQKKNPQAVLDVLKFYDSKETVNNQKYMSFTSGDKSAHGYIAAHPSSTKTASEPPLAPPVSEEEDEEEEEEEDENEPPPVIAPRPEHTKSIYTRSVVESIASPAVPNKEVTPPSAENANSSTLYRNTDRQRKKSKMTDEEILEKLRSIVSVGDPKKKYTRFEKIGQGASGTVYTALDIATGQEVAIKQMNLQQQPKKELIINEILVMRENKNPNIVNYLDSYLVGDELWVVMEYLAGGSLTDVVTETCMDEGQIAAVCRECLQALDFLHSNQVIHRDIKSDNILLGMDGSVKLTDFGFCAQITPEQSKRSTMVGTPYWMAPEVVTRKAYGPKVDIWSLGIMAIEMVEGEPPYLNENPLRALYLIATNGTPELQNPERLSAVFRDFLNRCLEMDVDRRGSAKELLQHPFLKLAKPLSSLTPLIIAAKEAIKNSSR
Serine/threonine-protein kinase PAK 5 (Homo sapiens), sequence (Q9P286 whole entry, looked up): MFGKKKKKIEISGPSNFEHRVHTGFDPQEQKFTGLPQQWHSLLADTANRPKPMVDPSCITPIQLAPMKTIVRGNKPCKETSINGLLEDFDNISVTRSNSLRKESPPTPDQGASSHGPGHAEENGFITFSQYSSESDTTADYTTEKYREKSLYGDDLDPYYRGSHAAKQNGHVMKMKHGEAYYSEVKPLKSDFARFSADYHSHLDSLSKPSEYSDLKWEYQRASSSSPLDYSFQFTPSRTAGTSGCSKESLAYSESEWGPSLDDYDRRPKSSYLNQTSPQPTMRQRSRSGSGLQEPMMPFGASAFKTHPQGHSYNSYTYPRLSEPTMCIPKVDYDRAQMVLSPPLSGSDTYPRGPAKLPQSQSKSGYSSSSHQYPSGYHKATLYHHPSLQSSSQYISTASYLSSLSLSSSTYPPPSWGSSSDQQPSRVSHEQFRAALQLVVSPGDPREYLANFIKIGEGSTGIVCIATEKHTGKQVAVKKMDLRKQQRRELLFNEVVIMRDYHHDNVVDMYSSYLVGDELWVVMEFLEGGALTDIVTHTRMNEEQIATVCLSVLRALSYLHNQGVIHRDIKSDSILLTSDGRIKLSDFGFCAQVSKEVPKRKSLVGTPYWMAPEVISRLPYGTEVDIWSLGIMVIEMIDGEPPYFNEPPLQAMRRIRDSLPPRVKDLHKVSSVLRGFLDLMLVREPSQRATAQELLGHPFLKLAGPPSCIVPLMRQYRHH

One experiment concerns the target Serine/threonine-protein kinase PAK 3 (Homo sapiens) (UniProt O75914). The conditions noted are these: at 0.1 µM.
In the case of `COC(=O)Nc1nc2ccc(Sc3ccc(NC(=O)Nc4cc(C(F)(F)F)ccc4F)cc3)cc2[nH]1`, the inhibition is -0.08%.
Still for that read-out and setting: the value for `COc1ccc(C2=C(N3CCc4ccccc43)C(=O)NC2=O)cc1` was 4.96%.
In the case of `CN1CCN(CCCNc2nc3ccc(Oc4ccc(NC(=O)Nc5cc(C(F)(F)F)ccc5F)cc4)cc3[nH]2)CC1`, the inhibition came out at 1.62%.
Same read-out and setting: the value for `CCC(=O)Nc1ccc(C)c(-c2ccc(C(=O)NCC3CC3)cc2)c1` was 2.56%.
As for `CN(c1ccc(NC(=O)Nc2c(Cl)cccc2Cl)cc1)c1ccnc(Nc2cccc(CS(C)(=O)=O)c2)n1`, the inhibition is 1.56%.
Still for that read-out and setting: the value for `NS(=O)(=O)c1ccc(N/N=C2\C(=O)Nc3ccc(C(=O)NCCCn4ccnc4)cc32)cc1` was 4.22%; that for `Cc1ccc(NC(=O)c2ccoc2)cc1-c1ccc(C(=O)NCC2CC2)cc1` was 2.22%.

The next experiment has the same target. The conditions noted are these: at 1 µM.
`O=C(Nc1n[nH]c2nc(-c3ccc(O)cc3)c(Br)cc12)C1CC1`: the inhibition was 6.07%.
The same measure, in the same setting: the value for `Fc1ccc(-c2ncn(CCCN3CCOCC3)c2-c2ccncc2)cc1` was 0.53%.
For the molecule `COc1ccc2cc(-c3c(-c4ccncc4)nc(-c4ccc([S+](C)[O-])cc4C)n3C)ccc2c1` (centres undefined), the inhibition was -1.45%.
The same measure, in the same setting: the same measure for `c1ccc(Oc2ccc(Nc3ncc(-c4ccccc4)o3)cc2)cc1`: 0.63%; for `C[C@@H](Oc1cc(-n2cnc3ccc(OC4CCN(C)CC4)cc32)sc1C(N)=O)c1ccccc1Cl`: 10.3%; for `NC(=O)c1cc(-c2ccncc2)cc(-c2ccccc2)c1N`: 6.71%.
Still for that read-out and setting: the same measure for `O=C(NCC1CC1)c1ccc(-c2cccc(C(=O)NC3CC3)c2)cc1`: 2.97%.
Still for that read-out and setting: the same measure for `O=C1Nc2ccccc2/C1=C/Nc1ccc(-n2cncn2)cc1`: 5.49%; for `CN(C)c1ccc2c(c1)/C(=C/Nc1ccc(S(N)(=O)=O)cc1)C(=O)N2`: 2.05%; for `C[C@@H](Oc1cc(-n2cnc3ccc(OCC4CCN(C)CC4)cc32)sc1C(N)=O)c1ccccc1Cl`: 6.85%.
For `CN(C)CCCNc1nccc(-c2c(-c3ccc(F)cc3)nn3cc(C(F)(F)F)ccc23)n1`, the inhibition came to 2.77%.
The same measure, in the same setting: the same measure for `COc1ccc2ncn(-c3cc(O[C@H](C)c4ccccc4Cl)c(C(N)=O)s3)c2c1`: 6.75%.
Still for that read-out and setting: the value for `CN(C)CCOc1ccc(-c2cc(-c3ccc4c(c3)CCC4=NO)c(-c3ccncc3)o2)cc1` was -1.63%; that for `Cc1nnc(-c2ccc(C)c(-c3ccc(C(=O)NCc4ccc(Cl)cc4)cc3)c2)o1` was 4.01%.
On to `O=C(Nc1n[nH]c2nc(-c3ccco3)ccc12)C1CC1`, for which the inhibition was determined as 0.64%.
On the same count and under the same terms, the same measure for `CCc1ccc(Oc2nccc(-c3c(-c4ccc(F)cc4)ncn3C3CCNCC3)n2)cc1`: 5.69%.
The same measure, in the same setting: the same measure for `Fc1ccc(-c2c(-c3ccncc3)nc3n2CCS3)cc1`: 3.16%; for `Fc1ccc(-c2ncn(C3CCNCC3)c2-c2ccnc(Oc3ccc4c(c3)OCO4)n2)cc1`: 6.56%.
Still for that read-out and setting: the same measure for `Nc1nccc(-c2c(-c3ccc(F)cc3)ncn2C2CCC(O)CC2)n1` (centres undefined): -3.59%.
Regarding `c1ccc(-c2n[nH]cc2-c2ccnc(-c3ccc(OCCN4CCOCC4)cc3)c2)nc1`, the inhibition was 3.78%.
On the same count and under the same terms, the value for `COc1cccc(/C=N/Nc2ncnc3c2cnn3-c2cccc(OC)c2)c1` was 4.34%.
Take `CCS(=O)(=O)c1ccc(OC)c(Nc2ncc(-c3cccc(-c4ccccc4F)c3)o2)c1`: the inhibition is -0.27%.
Take `Fc1ccc(-c2ncn(C3CCNCC3)c2-c2ccnc(Oc3ccc(Oc4ccccc4)cc3)n2)cc1`: the inhibition worked out at 8.51%.
`NCc1ccc(-n2c(-c3nonc3N)nc3cnccc32)cc1`: the inhibition came out at 6.83%.
On the same count and under the same terms, the value for `CCc1nccc2c1nc(-c1nonc1N)n2CC` was 1.09%; that for `COc1cc2ncn(-c3cc(OCCc4ccccc4)c(C(N)=O)s3)c2cc1OC` was 2.82%; that for `FC(F)(F)c1cccc(Nc2nccc(-c3cnn4nc(-c5ccccc5)ccc34)n2)c1` was 2.27%.
Same read-out and setting: the value for `COC(=O)Nc1nc2ccc(Sc3ccc(NC(=O)Nc4cc(C(F)(F)F)ccc4F)cc3)cc2[nH]1` was 0.83%; that for `COc1ccc(C2=C(N3CCc4ccccc43)C(=O)NC2=O)cc1` was 5.37%.
On the same count and under the same terms, the value for `CN1CCN(CCCNc2nc3ccc(Oc4ccc(NC(=O)Nc5cc(C(F)(F)F)ccc5F)cc4)cc3[nH]2)CC1` was 2.65%; that for `CCC(=O)Nc1ccc(C)c(-c2ccc(C(=O)NCC3CC3)cc2)c1` was 3.37%.
With `CN(c1ccc(NC(=O)Nc2c(Cl)cccc2Cl)cc1)c1ccnc(Nc2cccc(CS(C)(=O)=O)c2)n1`, the inhibition amounted to 1.38%.
Still for that read-out and setting: the same measure for `NS(=O)(=O)c1ccc(N/N=C2\C(=O)Nc3ccc(C(=O)NCCCn4ccnc4)cc32)cc1`: 5.04%.
Same read-out and setting: the value for `Cc1ccc(NC(=O)c2ccoc2)cc1-c1ccc(C(=O)NCC2CC2)cc1` was 1.14%.

A further experiment has as its target Serine/threonine-protein kinase PAK 5 (Homo sapiens) (UniProt Q9P286). The conditions noted are these: at 0.1 µM.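 Further: values are mean percent inhibition of PAK5 from a kinase inhibitor set screen.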
On to `O=C(Nc1n[nH]c2nc(-c3ccc(O)cc3)c(Br)cc12)C1CC1`, for which the inhibition is 1.12%.
Same read-out and setting: the same measure for `COc1ccc2cc(-c3c(-c4ccncc4)nc(-c4ccc([S+](C)[O-])cc4C)n3C)ccc2c1` (centres undefined): -5.87%.
The same measure, in the same setting: the value for `c1ccc(Oc2ccc(Nc3ncc(-c4ccccc4)o3)cc2)cc1` was -0.61%.
`C[C@@H](Oc1cc(-n2cnc3ccc(OC4CCN(C)CC4)cc32)sc1C(N)=O)c1ccccc1Cl`: the inhibition was 4.34%.
Same read-out and setting: the value for `NC(=O)c1cc(-c2ccncc2)cc(-c2ccccc2)c1N` was 1.02%.
As for `O=C(NCC1CC1)c1ccc(-c2cccc(C(=O)NC3CC3)c2)cc1`, the inhibition amounted to 9.42%.
Still for that read-out and setting: the same measure for `CN(C)c1ccc2c(c1)/C(=C/Nc1ccc(S(N)(=O)=O)cc1)C(=O)N2`: -3.51%; for `C[C@@H](Oc1cc(-n2cnc3ccc(OCC4CCN(C)CC4)cc32)sc1C(N)=O)c1ccccc1Cl`: 5.72%; for `CN(C)CCCNc1nccc(-c2c(-c3ccc(F)cc3)nn3cc(C(F)(F)F)ccc23)n1`: 0.97%.
`COc1ccc2ncn(-c3cc(O[C@H](C)c4ccccc4Cl)c(C(N)=O)s3)c2c1`: the inhibition was determined as 1.71%.
On the same count and under the same terms, the same measure for `CN(C)CCOc1ccc(-c2cc(-c3ccc4c(c3)CCC4=NO)c(-c3ccncc3)o2)cc1`: -8.32%; for `O=C(Nc1n[nH]c2nc(-c3ccco3)ccc12)C1CC1`: 5.55%.
Consider `CCc1ccc(Oc2nccc(-c3c(-c4ccc(F)cc4)ncn3C3CCNCC3)n2)cc1`, for which the inhibition came to 6.56%.
Same read-out and setting: the same measure for `Fc1ccc(-c2c(-c3ccncc3)nc3n2CCS3)cc1`: 1.47%.
The same measure, in the same setting: the value for `Fc1ccc(-c2ncn(C3CCNCC3)c2-c2ccnc(Oc3ccc4c(c3)OCO4)n2)cc1` was 1.45%.
The same measure, in the same setting: the value for `Nc1nccc(-c2c(-c3ccc(F)cc3)ncn2C2CCC(O)CC2)n1` (centres undefined) was -2.46%; that for `c1ccc(-c2n[nH]cc2-c2ccnc(-c3ccc(OCCN4CCOCC4)cc3)c2)nc1` was -6.65%; that for `COc1cccc(/C=N/Nc2ncnc3c2cnn3-c2cccc(OC)c2)c1` was 1.31%.
Regarding `CCS(=O)(=O)c1ccc(OC)c(Nc2ncc(-c3cccc(-c4ccccc4F)c3)o2)c1`, the inhibition was determined as 6.6%.
Still for that read-out and setting: the value for `Fc1ccc(-c2ncn(C3CCNCC3)c2-c2ccnc(Oc3ccc(Oc4ccccc4)cc3)n2)cc1` was 5.41%; that for `COc1cc2ncn(-c3cc(OCCc4ccccc4)c(C(N)=O)s3)c2cc1OC` was -3.93%; that for `FC(F)(F)c1cccc(Nc2nccc(-c3cnn4nc(-c5ccccc5)ccc34)n2)c1` was -0.43%.
For `COC(=O)Nc1nc2ccc(Sc3ccc(NC(=O)Nc4cc(C(F)(F)F)ccc4F)cc3)cc2[nH]1`, the inhibition turned out to be 6.86%.
Same read-out and setting: the value for `COc1ccc(C2=C(N3CCc4ccccc43)C(=O)NC2=O)cc1` was 4.64%.
The same measure, in the same setting: the same measure for `CN1CCN(CCCNc2nc3ccc(Oc4ccc(NC(=O)Nc5cc(C(F)(F)F)ccc5F)cc4)cc3[nH]2)CC1`: 1.27%; for `CCC(=O)Nc1ccc(C)c(-c2ccc(C(=O)NCC3CC3)cc2)c1`: -0.07%.
Still for that read-out and setting: the same measure for `CN(c1ccc(NC(=O)Nc2c(Cl)cccc2Cl)cc1)c1ccnc(Nc2cccc(CS(C)(=O)=O)c2)n1`: 4.31%.
Regarding `Cc1ccc(NC(=O)c2ccoc2)cc1-c1ccc(C(=O)NCC2CC2)cc1`, the inhibition was -1.43%.

The values above are taken from ChEMBL document CHEMBL1961873, “Compounds: GSK PKIS; Assays: Nanosyn kinase panel” (2012).
